About 83,000 compounds went through this panel and 20% of them were active in at least one assay; those are over-represented in the sample as a whole.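 A percent growth of 40 corresponds to 60% growth inhibition; 0 means no net growth; -100 means all cells died. Active threshold: below 10.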 A number with no mark means an inactive call. The source made the active and inactive calls.

Common to all, as to test: NCI-60 one-dose screen, 48 h (100 = growth as untreated, 0 = no growth, -100 = all killed)
Holding throughout (settings): 10 µM unless noted

Assay [1] deals with T-47D breast.
Assay [2] relates to BT-549 breast.
Assay [3] concerns MDA-MB-435 melanoma.
Assay [4] has as its system SW-620 colon.
Assay [5] deals with MCF7 breast.
Assay [6] concerns HCT-116 colon.
Assay [7] relates to HCC-2998 colon.
Assay [8] has as its system KM12 colon.

On to `O=C(Cn1c2ccccc2c2ccncc21)N/N=C/c1c[nH]c2ccccc12`, for which the growth in assay [1] is 90.2%; in assay [2], 94.4%; in assay [3] it was 33.8%; in assay [4] it was 34.3%; in assay [5], 37.8%; in assay [6], 4.33% (active). Moreover, the results for the growth in assay [7] and in assay [8] were 87.5% and 60.5%, respectively.

As to `Nc1nc(Cl)cc(NCc2ccc(CNc3cc(Cl)nc(N)n3)cc2)n1`, the growth in assay [1] was 69.2%; in assay [2] it was 72.6%; in assay [3] it was 106%; in assay [4] it was 87.4%; in assay [5], 103%; in assay [6] it was 83.3%. The growth in assay [7] is 101%; in assay [8], 99%.

As to `COc1ccc(CCNC=O)cc1OC`, the growth was 99.7% in assay [1]; 96.1% in assay [2]; 103% in assay [3]; 93.4% in assay [4]; 94.1% in assay [5]; 100% in assay [6]. For the same compound, the growth in assay [7] was 104%; in assay [8], 102%.

As to `CC1CCC(C(C)C)C(NN)C1` (configuration not stated), the growth in assay [1] is 80.2%; in assay [2] it was 105%; in assay [3], 110%; in assay [4] it was 104%; in assay [5] it was 100%; in assay [6] it was 106%. The results for the growth in assay [7] and in assay [8] were 97.9% and 105%, respectively.

Regarding `COc1ccc2c(c1)/C(=C/c1c(-c3cc(OC)c(OC)c(OC)c3Br)nc3sccn13)C(=O)N2`, the growth was 90.1% in assay [1]; 86.2% in assay [2]; 93.2% in assay [3]; 94.4% in assay [4]; 85% in assay [5]; 87.7% in assay [6]. For the same compound, the growth in assay [7] is 134%; in assay [8] it was 94.6%.

Turning to `Cc1c(NC(=O)c2sc3nc4c(cc3c2N)CN(Cc2ccccc2)CC4)cccc1C(F)(F)F`, the growth in assay [1] is 48.9%; in assay [2], 49.2%; in assay [3], 13.1%; in assay [4], 19.3%; in assay [5], 16.4%; in assay [6], 19.5%. Besides, the growth in assay [7] was 64.7%; in assay [8] it was 27%.

Turning to `CCN(CC)CCNC(=O)c1c(C)[nH]c(/C=C2\C(=O)Nc3cc(NC(=O)NC(=O)c4ccc(OC)cc4F)ccc32)c1C`, the growth in assay [1] was 104%; in assay [2] it was 104%; in assay [3], 110%; in assay [4], 94.9%; in assay [5], 58.3%; in assay [6], 64.7%. Further, the growth in assay [7] is 100%; in assay [8], 51.5%.

As for `Cc1cc(NC(=O)c2cccc(C(F)(F)F)c2)ccc1-n1ccc2c(NC(=O)c3ccccc3)nccc21`, the growth was 78.8% in assay [1]; 88.7% in assay [2]; 105% in assay [3]; 110% in assay [4]; 103% in assay [5]; 83.5% in assay [6]. For the same compound, the growth in assay [7] was 115%; in assay [8], 100%.

`O=c1c2ccccc2sc2c(NCCN3CCOCC3)nc3ccccc3c12`: the growth in assay [1] was 52.2%; in assay [2], 73.7%; in assay [3] it was 70.1%; in assay [4], 18%; in assay [5], 43.7%; in assay [6], 42.5%. For the same compound, the growth in assay [7] is 54.2%; in assay [8], 30%.

Take `O=C(O)c1ccc(-n2cc(/C=N/Nc3ccc(F)cc3)c(-c3cccc(C(F)(F)F)c3)n2)cc1`: the growth in assay [1] is 73.2%; in assay [2], 95.4%; in assay [3], 57.8%; in assay [4], 63.3%; in assay [5], 46.4%; in assay [6], 66.3%. The values for the growth in assay [7] and in assay [8] were 55.2% and 52.8%, respectively.

With `O=C(COc1ccc(Cl)cc1Cl)N1N=C(c2ccc(Cl)cc2Cl)CC1(O)c1cc(F)c(Cl)cc1Cl` (configuration not stated), the growth in assay [1] is 98.8%; in assay [2], 111%; in assay [3] it was 107%; in assay [4], 116%; in assay [5], 95.6%; in assay [6] it was 95%. For the same compound, the growth in assay [7] is 124%; in assay [8], 117%.

For the compound `COc1cc(-c2nc(SCC(=O)Nc3ccc(C(C)=O)cc3)[nH]c(=O)c2C#N)cc(OC)c1OC`, the growth in assay [1] was 35.9%; in assay [2] it was 36.8%; in assay [3], -46.1% (active); in assay [4] it was 25.8%; in assay [5], 18.2%; in assay [6], 3.92% (active). The growth in assay [7] is 21%; in assay [8], 16.8%.

On to `CC(Cc1cccc(C(F)(F)F)c1)NCCOC(=O)c1ccccc1` (configuration not stated), for which the growth in assay [1] was 105%; in assay [2] it was 109%; in assay [3], 102%; in assay [4], 103%; in assay [5], 106%; in assay [6], 100%. Also, the growth in assay [7] was 109%; in assay [8], 114%.

Take `COc1cc(NS(C)(=O)=O)ccc1Cc1c2ccccc2nc2ccccc12`: the growth was 33.5% in assay [1]; -13.9% (active) in assay [2]; 51.1% in assay [3]; 26.6% in assay [4]; 28% in assay [5]; 0.0983% (active) in assay [6]. For the same compound, the growth in assay [7] is 11.9%; in assay [8] it was 11.1%.

The values are drawn from PubChem BioAssay (NCI).
